# From PubChem BioAssay (NCATS)
# Inconclusive results are not listed. Active and inactive are the calls of the source. Unless noted, calls come from the whole dose curve; as a rule, active = well fitted inhibition curve with a large enough effect; inconclusive = small, poorly fitted or top-dose-only effect; inactive = flat fitted curve, though single readings scatter.
# What was measured:
# [1] = qHTS drug screen for cell cycle checkpoint inhibitors in PARPi-resistant BRCA-mutant ovarian cancer cell lines. (AID 1963452; calls by dose curve); conditions: PEO1/OlaR viability, CellTiter-Glo luminescence, 96 h, stronger effect = lower value
# In short: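 PEO1, PEO4 and PEO1/OlaR ovarian cancer cells, 600 per well, exposed 96 h at 37C to a dilution series. Viability read by CellTiter-Glo luminescence, normalized to DMSO and empty wells; activity summarized as Z-AUC.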
# [2] = qHTS profiling for inhibitors of Plasmodium falciparum proliferation (AID 504749); note: nearly all actives have a fitted effect of over 60% in size; note: potency is the fitted concentration of half-maximal effect;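 for activity, negative = inhibition: 0% = DMSO vehicle and full inhibition = artemisinin control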; conditions: P. falciparum in erythrocytes, SYBR Green DNA, 72 h
# In short: (§1)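 Three-day growth assay of blood-stage parasites in erythrocytes (0.3% parasitemia, 2.5% hematocrit) at 37 C, 5% CO2, quantified by SYBR Green DNA staining after overnight detergent lysis.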
# 3D7 = assay: as above; conditions: P. falciparum in erythrocytes, SYBR Green DNA, 72 h; series mostly up to 28.7 µM
# In short: as §1
# 7G8 = assay: as above; conditions: P. falciparum in erythrocytes, SYBR Green DNA, 72 h; series mostly up to 28.7 µM
# In short: as §1
# AA1029 = assay: as above; conditions: P. falciparum in erythrocytes, SYBR Green DNA, 72 h; series mostly up to 28.7 µM
# In short: as §1
# [3] = measured here: PEO1 parental Z-AUC
# [4] = at 28.7 µM (top of the series), parasite line A
# [5] = at 28.7 µM (top of the series), parasite line B
# [6] = at 12.8 µM (top of the series), parasite line A
# [7] = at 12.8 µM (top of the series), parasite line B
compound,measurement,setting,value
COc1cc2c(cc1O)CC[C@@H]1[C@@H]2CC[C@]2(C)[C@@H](O)CC[C@@H]12,Z-AUC,[1],0.212 (inactive)
same,Z-AUC,[1]; [3],-0.545
same,Z-AUC,[1]; measured here: PEO4 Z-AUC,-0.454
C[C@]12CC[C@@H]3c4ccc(O)cc4CC[C@H]3[C@@H]1C[C@@H](O)[C@@H]2O,Z-AUC,[1],-0.032 (inactive)
same,Z-AUC,[1]; [3],0.00281
same,Z-AUC,[1]; measured here: PEO4 Z-AUC,0.225
CC[C@H](C)C(=O)O[C@H]1CCC=C2C=C[C@H](C)[C@H](CC[C@@H]3C[C@@H](O)CC(=O)O3)[C@H]21,Z-AUC,[1],1.25 (inactive)
same,Z-AUC,[1]; [3],1.13
same,Z-AUC,[1]; measured here: PEO4 Z-AUC,1.15
COC(=O)[C@@H]1CC2=CC(=O)CC[C@]2(C)[C@@]23O[C@@H]2C[C@@]2(C)[C@@H](CC[C@@]24CCC(=O)O4)[C@H]13,Z-AUC,[1],-0.162 (inactive)
same,Z-AUC,[1]; [3],-0.149
same,Z-AUC,[1]; measured here: PEO4 Z-AUC,0.317
same,"activity, negative = inhibition",[2]; [4],8.39% (inactive)
same,"activity, negative = inhibition",[2]; [5],17.6% (inactive)
same,Potency,3D7,inactive
same,Potency,7G8,inactive
same,Potency,AA1029,inactive
CN(C(=O)CN(CCO)CC(=O)N(C)C(C)(C)Cc1ccccc1)C(C)(C)Cc1ccccc1,"activity, negative = inhibition",[2]; [6],4.12% (inactive)
same,"activity, negative = inhibition",[2]; [7],-5.35% (inactive)
same,Potency,3D7,inactive
same,Potency,7G8,3.16 µM (active)
same,Potency,AA1029,inactive
O=c1[nH]c(=O)n([C@H]2C[C@H](O)[C@@H](CO)O2)cc1C(F)(F)F,Z-AUC,[1],-0.642 (inactive)
same,Z-AUC,[1]; [3],-0.928
same,Z-AUC,[1]; measured here: PEO4 Z-AUC,-0.403
CCN(CC)CCOC(=O)C(c1ccccc1)C1CCCCC1 (stereo unspecified),"activity, negative = inhibition",[2]; [4],0.689% (inactive)
same,"activity, negative = inhibition",[2]; [5],-1.84% (inactive)
same,Potency,3D7,inactive
CC(=O)OCC(=O)[C@@]12N=C(C)O[C@@H]1C[C@H]1[C@@H]3CCC4=CC(=O)C=C[C@]4(C)[C@H]3[C@@H](O)C[C@@]12C,Z-AUC,[1],0.653 (inactive)
same,Z-AUC,[1]; [3],1.08
same,Z-AUC,[1]; measured here: PEO4 Z-AUC,0.153
COc1cc(-c2ccc(=O)[nH]n2)ccc1OC(F)F,Potency,[2]; parasite line A,11.2 µM (active)
same,Potency,[2]; parasite line B,0.891 µM (active)
same,Potency,3D7,inactive
same,Potency,7G8,inactive
same,Potency,AA1029,0.178 µM (active)
OCc1ccccc1O,"activity, negative = inhibition",[2]; [4],6.96% (inactive)
same,"activity, negative = inhibition",[2]; [5],8.72% (inactive)
same,Potency,3D7,inactive
same,Potency,7G8,inactive
same,Potency,AA1029,inactive
N[C@@H](Cc1cnc[nH]1)C(=O)O,"activity, negative = inhibition",[2]; [4],3.46% (inactive)
same,"activity, negative = inhibition",[2]; [5],9.36% (inactive)
same,Potency,3D7,inactive
same,Potency,7G8,inactive
same,Potency,AA1029,inactive
O=C1CCC(c2ccc(-n3ccnc3)cc2)=NN1,"activity, negative = inhibition",[2]; [4],16% (inactive)
same,"activity, negative = inhibition",[2]; [5],14.3% (inactive)
same,Potency,3D7,inactive
same,Potency,7G8,inactive
same,Potency,AA1029,inactive
CC1=C(C(=O)OC(C)C)C(c2cccc([N+](=O)[O-])c2)C(C(=O)OC2CN(C(c3ccccc3)c3ccccc3)C2)=C(N)N1 (stereo unspecified),Potency,[2]; parasite line A,3.55 µM (active)
same,Potency,[2]; parasite line B,7.08 µM (active)
same,Potency,3D7,7.08 µM (active)
same,Potency,7G8,3.16 µM (active)
same,Potency,AA1029,7.08 µM (active)
CC(O)(P(=O)(O)O)P(=O)(O)O,"activity, negative = inhibition",[2]; [4],10.5% (inactive)
same,"activity, negative = inhibition",[2]; [5],4.89% (inactive)
same,Potency,3D7,inactive
same,Potency,7G8,inactive
same,Potency,AA1029,inactive
Cc1c(C(N)=O)cc([N+](=O)[O-])cc1[N+](=O)[O-],"activity, negative = inhibition",[2]; [4],-7.97% (inactive)
same,"activity, negative = inhibition",[2]; [5],-2.31% (inactive)
same,Potency,3D7,inactive
same,Potency,7G8,inactive
same,Potency,AA1029,inactive
CCCCCC=CCC=CCCCCCCCC(=O)OCC,"activity, negative = inhibition",[2]; [4],1.14% (inactive)
same,"activity, negative = inhibition",[2]; [5],2.81% (inactive)
same,Potency,3D7,inactive
same,Potency,7G8,inactive
same,Potency,AA1029,inactive
Nc1cc(Cl)c(NC2=NCCN2)c(Cl)c1,"activity, negative = inhibition",[2]; [4],18.9% (inactive)
same,"activity, negative = inhibition",[2]; [5],15.3% (inactive)
same,Potency,3D7,inactive
same,Potency,7G8,inactive
same,Potency,AA1029,inactive
NCCc1ccn[nH]1,"activity, negative = inhibition",[2]; [6],6.26% (inactive)
same,"activity, negative = inhibition",[2]; [7],12.5% (inactive)
same,Potency,3D7,inactive
same,Potency,7G8,inactive
same,Potency,AA1029,inactive
COc1cc(OC)cc(OC)c1,"activity, negative = inhibition",[2]; [4],14.7% (inactive)
same,"activity, negative = inhibition",[2]; [5],2.05% (inactive)
same,Potency,3D7,inactive
same,Potency,7G8,inactive
same,Potency,AA1029,inactive
COc1ccc(CCN2CCC(Nc3nc4ccccc4n3Cc3ccc(F)cc3)CC2)cc1,Potency,[2]; parasite line A,1.41 µM (active)
same,Potency,[2]; parasite line B,2.24 µM (active)
same,Potency,3D7,1.78 µM (active)
same,Potency,7G8,2.24 µM (active)
same,Potency,AA1029,3.55 µM (active)
Cc1c(N(C)CS(=O)(=O)O)c(=O)n(-c2ccccc2)n1C,"activity, negative = inhibition",[2]; [6],17.9% (inactive)
same,"activity, negative = inhibition",[2]; [7],23.3% (inactive)
same,Potency,3D7,inactive
same,Potency,7G8,inactive
same,Potency,AA1029,inactive
CCOc1ccc(NC(=O)CC(C)O)cc1 (stereo unspecified),"activity, negative = inhibition",[2]; [4],-3.02% (inactive)
same,"activity, negative = inhibition",[2]; [5],4.79% (inactive)
same,Potency,3D7,inactive
same,Potency,7G8,inactive
same,Potency,AA1029,inactive
CC(=O)Nc1c(I)cc(I)c(C(=O)O)c1I,"activity, negative = inhibition",[2]; [4],6.87% (inactive)
same,"activity, negative = inhibition",[2]; [5],14.3% (inactive)
same,Potency,3D7,inactive
same,Potency,7G8,inactive
same,Potency,AA1029,inactive
CCn1cc(C(=O)O)c(=O)c2cnc(N3CCCC3)nc21,"activity, negative = inhibition",[2]; [6],-13.8% (inactive)
same,"activity, negative = inhibition",[2]; [7],2.72% (inactive)
same,Potency,3D7,inactive
same,Potency,7G8,inactive
same,Potency,AA1029,inactive
C[C@@H]1C[C@H]2[C@@H]3CCC4=CC(=O)C=C[C@]4(C)[C@@]3(F)[C@@H](O)C[C@]2(C)[C@H]1C(=O)CO,"activity, negative = inhibition",[2]; [4],-3.59% (inactive)
same,"activity, negative = inhibition",[2]; [5],-8.33% (inactive)
same,Potency,3D7,inactive
same,Potency,7G8,11.2 µM (active)
same,Potency,AA1029,inactive
CCCCOc1ccc(OCCCN2CCOCC2)cc1,"activity, negative = inhibition",[2]; [6],9.41% (inactive)
same,"activity, negative = inhibition",[2]; [7],8.45% (inactive)
same,Potency,3D7,inactive
same,Potency,7G8,inactive
same,Potency,AA1029,inactive
